Only some compounds are listed: those with a hit (about 7.4% of all), similar ones and a draw of the others.
SMN2 splice enh – qHTS Assay for Enhancers of SMN2 Splice Variant Expression | 210,000 tested, 2.8% active | Potency, µM (highest dose often 46.1 µM), inactives show at the highest dose activity change, positive = activation, usual class: activators | HEK293 SMN2-luciferase splicing reporter, luminescence, 30-36 h; further: % of control where 0% means no effect; nearly all actives have a fitted effect of over 55% in size
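qHTS luciferase splicing reporter: luminescence rises when SMN2 exon 7 is included in transfected HEK293 cells. Compound exposure lasted 30-36 h at 37C, with 4.5 mM final sodium butyrate as control, followed by a ONE-Glo read.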
NPC1 promoter act – qHTS Assay for NPC1 Promoter Activators. Huh7 NPC1 promoter luciferase reporter, 24 h. Potency, µM (titrated, usually from 9.22 µM), for the others: at the highest dose activation, most hits filed as activators. 320,000 tested, 2.4% active. AID 485313, 2010; further: % of control where 0% means no effect; nearly all actives have a fitted effect of over 60% in size
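Quantitative HTS used a cell-based reporter: Huh7 cells stably bearing the NPC1 promoter upstream of luciferase were treated with compounds for 24 h, and promoter activation was read as luminescence.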
ELG1 genotox – qHTS screen for small molecules that induce genotoxicity in human embryonic kidney (HEK293T) cells expressing luciferase-tagged ELG1; HEK293T ELG1-luciferase reporter, luminescence, 16 h; Potency, µM (series often up to 46 µM), inactives show at the highest dose activity change, positive = activation, hits mostly activators; 330,000 tested, 1.3% active; further: % of control where 0% means no effect; nearly all actives have a fitted effect of over 60% in size
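Luminescence read-out: rising ELG1-luciferase signal, reflecting elevated ELG1 protein under genetic stress, flags genotoxic compounds. Cells were treated for 16 hr at 37 °C before ONE-Glo detection.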
Luc counter – Counterscreen for Luciferase (Kinase-Glo TM) Inhibition. Kinase-Glo luciferase, ATP luminescence, 8 min. Potency, µM (titrated, usually from 38.3 µM), for inactives: at the highest dose activity change, negative = inhibition, actives largely listed as inhibitors. 200,000 tested, 0.28% active; further: on the % scale 0 is the no-effect control and ±100 the full control effect; nearly all actives have a fitted effect of over 60% in size
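Inhibition of Kinase-Glo luciferase light generation was assessed at 10 uM ATP in pH 7.2 imidazole buffer, with luminescence measured after eight minutes at ambient temperature.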
FLuc modulator – qHTS profiling assay for firefly luciferase inhibitor/activator using purifed enzyme and Km concentrations of substrates (counterscreen for miR-21 project); Luciferin 4-monooxygenase (Photinus pyralis), P08659; Potency, µM (highest dose often 57.5 µM), for inactives: at the top dose activity change, negative = inhibition, most hits filed as inhibitors; purified FLuc, Km substrates, luminescence inhibition; 360,000 tested, 6.9% active;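 further: plate controls were vehicle for no effect and reference inhibitor for full effect; nearly all actives have a fitted effect of over 55% in size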
Target sequence (P08659 whole entry, looked up): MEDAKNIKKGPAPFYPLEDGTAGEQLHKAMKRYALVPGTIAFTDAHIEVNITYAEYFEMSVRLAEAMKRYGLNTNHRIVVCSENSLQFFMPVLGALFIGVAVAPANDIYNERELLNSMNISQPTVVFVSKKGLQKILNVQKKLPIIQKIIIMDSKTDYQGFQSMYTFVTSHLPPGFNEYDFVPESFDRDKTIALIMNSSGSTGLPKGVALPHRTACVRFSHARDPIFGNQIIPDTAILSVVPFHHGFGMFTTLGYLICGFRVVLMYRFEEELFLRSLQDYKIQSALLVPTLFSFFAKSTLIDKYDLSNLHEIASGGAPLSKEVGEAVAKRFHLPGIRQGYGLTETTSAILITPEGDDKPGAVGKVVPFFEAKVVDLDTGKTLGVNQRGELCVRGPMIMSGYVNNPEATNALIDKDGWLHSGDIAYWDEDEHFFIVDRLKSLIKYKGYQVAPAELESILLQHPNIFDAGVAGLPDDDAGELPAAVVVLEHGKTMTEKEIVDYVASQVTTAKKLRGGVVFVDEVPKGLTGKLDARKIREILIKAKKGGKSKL
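Biochemical qHTS of compounds, final roughly 60 µM downward over six points, against 10 nM purified firefly luciferase using Km concentrations of substrates (10 uM D-luciferin, 10 uM ATP) in Tris acetate pH 7.5 buffer; luminescence output.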
Rab9 prom act – qHTS Assay for Rab9 Promoter Activators. Huh7 Rab9 promoter-luciferase reporter, luminescence, 24 h. Potency, µM (doses to about 9.22 µM), without a hit: at the highest dose activation, negative = inhibition, most hits filed as activators. 320,000 tested, 2.8% active. AID 485297, 2010; further: % of control where 0% means no effect; nearly all actives have a fitted effect of over 60% in size
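Huh7 reporter line, Rab9 promoter upstream of luciferase. Compound exposure 24 h at 37 °C in reduced-serum medium with 10% FBS. Read-out: luminescence.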
Numbers without * were called inactive; ? = inconclusive; . = not tested or not shown; ! = not active in a repeat; [ ] = another dose, or the depositor's remark. The call rests on the fitted dose curve; in most records, active means well fitted curve in the direction sought with a large enough effect; inconclusive means small, poorly fitted or top-dose-only effect, or another doubt; inactive means no such curve, though single readings can be large; an effect the other way counts as inactive or inconclusive. Potency means the concentration at half of the fitted maximal effect.

SMILES | SMN2 splice enh | NPC1 promoter act | ELG1 genotox | Luc counter | FLuc modulator | Rab9 prom act
CCN(CC)C(=O)c1ccc(C(=O)Nc2ccc(F)cc2)cc1 | . | 17% | ? | . | ? | ?
Cc1c(NC(=O)c2cc(-n3cnnc3)ccc2Cl)cccc1-c1nc2ccccc2o1 | 7% | 0% | -1% | -2% | 3.8µM* | -2%
Cc1ccc(SCCC(=O)N2CCC(C)CC2)cc1 | ? | 4.5µM* | ? | -3% | 13µM* | 3.5µM*
O=C(NC(Cc1ccccc1)C(=O)O)/C(=C/c1cccc([N+](=O)[O-])c1)NC(=O)c1ccco1 (stereo not given) | . | 0% | -1% | . | 1% | -1%
Cc1ccc(C(=O)O/N=C2\CCSc3ccc(C)cc32)cc1 | -2% | -2% | ? | -5% | 7.6µM* | 1%
O=C(Nc1nnc(SCC(=O)N2CCCc3ccccc32)s1)c1cccc2ccccc12 | -9% | 8% | -6% | -1% | ? | 7%
O=c1oc2c(O)cccc2cc1-c1nc2ccccc2[nH]1 | . | 0.56µM* | ? | . | 0.67µM* | 0.79µM*
O=C(c1ccccc1)N1CCc2cc(CNS(=O)(=O)c3ccccc3Cl)ccc21 | . | . | . | . | 0% | .
Cc1ccnc(NC(=O)c2ccc3c(c2)NC(=O)C(C)S3)c1 (stereo not given) | . | 0.71µM* | ? | . | 1.9µM* | 0.63µM*
COc1ccc(NC(=O)Cn2nnc(C(=O)NCc3cccs3)c2N)cc1 | -17% | 1% | ? | . | -1% | 0%
COc1cccc(OC)c1C(=O)Nc1cccc(C(C)=O)c1 | 1% | -2% | 3% | 4% | 3% | 3%
C=CCn1c(NCc2ccccc2OC)nc2ccccc21 | . | 0% | 5% | . | ? | 15%
O=C(Nc1ccc2c(c1)OCO2)c1cnccn1 | 11µM* | 3.5µM* | 23% | -25% | ? | 2.5µM*
CC(C)=C[C@H]1[C@@H](COC(=O)c2cc3c(cc2Cl)OCO3)C1(C)C | -5%[9.22 µM] | . | . | -7%[7.66 µM] | . | .
O=C(Nc1ccc(Cl)c(-c2nc3ccccc3o2)c1)c1cccc2c(Cl)cccc12 | 3% | . | . | . | -2% | .
COC(=O)c1sccc1NC(=O)Nc1ccccc1C | . | -7% | 12% | . | 4% | -6%
CCOc1cc(C(=O)OCC(=O)c2cc(C)n(CC3CCCO3)c2C)ccc1OCC(=O)N1CCOCC1 (stereo not given) | . | 12% | 3% | -2% | ? | 19%
CCOc1ccc2nc(NC(=O)CSc3cn[nH]n3)sc2c1 | . | 2.8µM* | 4.6µM* | . | 2.7µM* | 4.5µM*
COc1cccc(C(=O)Nc2cc(NC(=O)c3cccs3)ccc2C)c1 | . | 4% | -14% | . | 12µM* | 2%
COc1ccc(/C(N)=N/OC(=O)CC2CCCCC2)cc1 | . | 20% | ? | . | 17µM* | 20%
Cc1cc(C)c(C#N)c(SCC(=O)Nc2cc(C)on2)n1 | . | . | 18µM* | . | . | .
COc1ccc(NC(=O)c2oc3ccccc3c2NC(=O)Cc2ccc(F)cc2)c(OC)c1 | -6% | . | . | . | -1% | .
N#Cc1c(NC(=O)CSc2ncn[nH]2)sc2c1CCCCC2 | -74% | -18% | -14% | 1% | 7.6µM* | -25%
Cc1ccccc1COc1ccc(-c2nn[nH]n2)cc1 | . | 4% | 9% | . | 27µM* | 21%
Cn1c(=O)c(C(=O)Nc2ccccn2)c(O)c2ccccc21 | . | ? | ? | . | 4.8µM* | 2.8µM*
SMILES | SMN2 splice enh | NPC1 promoter act | ELG1 genotox | Luc counter | FLuc modulator | Rab9 prom act
COc1cc2c3cc1Oc1c(OC)c(OC)cc4c1[C@@H](Cc1ccc(O)c(c1)Oc1ccc(cc1)C[C@@H]3N(C)CC2)CN(C)C4 | 1%[9.22 µM] | . | . | -1%[7.66 µM] | . | .
CCCCC/C=C\C\C=C/C=C/C=C/[C@@H](SCC(N)C(=O)NCC(=O)O)[C@@H](O)CCCC(=O)O (stereo not given in full) | -7% | . | . | 1% | . | .
C[C@@H]1C=C[C@](Cc2ccccc2)(C(=O)NCC2CC2)N1C(=O)c1ccccc1 | ? | 7% | 10% | 0% | ? | 20%
COc1ccc(NC(=O)c2c(N)c(C(=O)c3ccc(OC)cc3)n3ccccc23)cc1 | 4% | . | . | . | -5% | .
COc1ccc(NC(=O)Nc2ccc(F)c(Cl)c2)cc1 | 14µM* | 3.5µM* | 4% | 1% | ? | 2.8µM*
COc1ccc(-c2nnc(SCC(=O)c3cccs3)o2)cc1 | 16% | 3.5µM* | 10µM* | 8% | 2.4µM* | 2.2µM*
COc1cc(C)nc(N2CCCC(C(=O)NC3CCC(C)CC3)C2)n1 (stereo not given) | ? | 3.2µM* | ? | 3% | 11µM* | 4µM*
CC1CCN(S(=O)(=O)c2ccc3c(c2)N(CC(=O)NCCN(C)C)C(=O)CS3)CC1 | 3% | . | . | . | -6% | .
COc1ccc(C)cc1NC(=O)COC(=O)Cc1ccc(-c2ccccc2)cc1 | . | -1% | 7% | . | ? | 0%
CC(=O)Cn1ncc(N(C)Cc2ccccc2)c(Cl)c1=O | . | ? | ? | . | 17µM* | ?
O=C(N/N=C/c1cccnc1)c1cc(Br)ccc1O | . | 3.2µM* | ? | . | 4.8µM* | 4µM*
CN(Cc1nccs1)C(=O)c1ccc2nc(Cc3ccccc3F)oc2c1 | . | 1% | -2% | . | 3% | 0%
O=C(CNC(=O)c1cccs1)OCC(=O)c1ccc(Cl)cc1 | . | -3% | 0% | 2% | -7% | -5%
O=C(O)CCSc1ccc2ccccc2n1 | -9% | 0% | 9% | -9% | 24µM* | 3%
O=C(Nc1c(C(=O)N2CCN(c3ccccc3)CC2)oc2ccccc12)c1ccco1 | . | . | . | . | -8% | .
Cc1nn2c(=O)c(NC(=O)c3ccc(F)cc3)cnc2s1 | 26% | 10% | 0% | -1% | 2%[2.3 µM] | 14%
O=C(Nc1ccc(F)cc1)N1CCc2ccccc2C1 | . | 4µM* | ? | -8% | 24µM* | ?
O=C(CSc1nc2ccccc2s1)N1CCCCC1 | 20µM* | 2.8µM* | ? | 17% | 24µM* | 3.5µM*
Cc1ccc(NCc2ccccc2-c2nnc(-c3ccccc3Cl)o2)cc1Cl | -2% | . | . | . | ? | .
Cn1c(C(=O)NCc2cccnc2)cc2sc(Cl)cc21 | -45% | -7% | 0% | -2% | ? | 4%
Cc1ccc(Oc2ccc(-c3nc(N)nc(N)n3)cc2)cc1 | -10% | -3% | 16% | -4% | ? | -3%
Cc1ccccc1Cn1c(=O)n(CCCCCC(=O)NCc2ccc3c(c2)OCO3)c(=O)c2sccc21 | 1% | . | . | . | -3% | .
CCOC(=O)c1ccc(NC(=O)c2ccccc2)cc1 | 10µM* | 2.8µM* | ? | -5% | -3%[2.3 µM] | 2.8µM*
Nc1ccccc1C(=O)/C=C/c1ccc2c(c1)OCO2 | ? | 3.2µM* | ? | 10µM*! | 3.4µM* | 3.2µM*

Bioassay records (PubChem BioAssay)
